Compounds without any hit were thinned out: in the full panel of roughly 83,000, 20% have a hit.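 Assay: single dose, 48 h. Readout: percent growth (0 = no net growth; negative = cell death). Active: <10.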 A number with no mark means an inactive call. The source made the active and inactive calls.

The test system of this experiment is NCI-H460 lung. Briefly: NCI-60 one-dose screen, 48 h (100 = growth as untreated, 0 = no growth, -100 = all killed). To be noted: 10 µM unless noted.
As to `Clc1cccc(Nc2ncnc3ccc(-c4cnc5[nH]ccc5c4)cc23)c1`, the growth was 78.3%.
The result for `Nc1cc(C(=O)NC[C@H]2CN(c3ccc(N4CCC(C(=O)O)CC4)cc3)C(=O)O2)ccc1Cl` reads 103%; that for `N#CSCC1CC(O)(c2ccccc2)CC(c2ccc(F)cc2)O1` (stereo not given), -28.9% (active); that for `CCOC(=O)c1ccc2c(c1)nc(-c1ccccc1)n2C1CCCCC1`, 107%.
As to `Cc1cn(-c2cc(NC(=O)c3cncc(C#Cc4cnc(N)c5ncccc45)c3)cc(C(F)(F)F)c2)cn1`, the growth was 71.2%.
The value for `CCN(CC)Cc1cc(C=C2C(=O)NC(=S)NC2=O)cc(OC)c1O` was 104%.
The result for `COc1cc(/C=C/C(=O)c2ccc(F)cc2)ccc1OCCCCOc1ccc(/C=C/C(=O)c2c(C)nc3ccccc3c2C)cc1OC` reads 104%; that for `O=C1/C(=C/c2cccc(F)c2)CN(C(=O)C(Cl)Cl)C/C1=C\c1cccc(F)c1`, -63% (active).
The result for `N#Cc1ccc(O)c(C2=NCC(c3ccccc3)O2)c1` (stereo not given) reads 19.9%.
For `N=C(N)c1ccc(-c2ccc(-c3ccccc3)o2)cc1`, the growth was -73.1% (active).
As for `COC12C=C/C(=C(/C(=O)OCc3ccncc3)C(=O)CCCCCCCCC3(OC)C=C/C(=C(/C(=O)OCc4ccncc4)C(=O)CCCCCCCC1)O3)O2`, the growth was 1.88% (active).
The result for `COC(=O)/C=C1/SC(=Nc2cccc(OC)c2)N(CCc2c[nH]c3ccc(O)cc23)C1=O` reads 61.3%.
The result for `Cn1ccnc1C(=O)/C=C/c1ccc(CC(=O)Nc2cc(C(F)(F)F)cc(C(F)(F)F)c2)cc1` reads 55.3%; that for `CS(=O)(=O)Nc1cc(-c2ccc3ncnc(Nc4ccc5c(cnn5Cc5ccc(F)cc5)c4)c3c2)cnc1Cl`, 61.5%; that for `CCSc1nc2scc(C)c2c(=O)[nH]1`, 102%.
The result for `Fc1cccc(Oc2ccc(Nc3ncnc4ccc(OCCCN5CCOCC5)cc34)cc2Cl)c1` reads 42.5%.
As to `O=C(Nc1cccc2ccccc12)NC1CC1`, the growth was 106%.
The value for `Clc1ccc2c(NC3CCC(N4CCOCC4)CC3)ccnc2c1` (stereo not given) was 81.8%; that for `Cc1cc(N2CCN(CCNc3ccnc4cc(Cl)ccc34)CC2)nc(N2CCOCC2)n1` was 64.6%.
The value for `c1cnc2c(-c3nc4ccc5[nH]ncc5c4c4c3CCCC4)c[nH]c2c1` was 7.48% (active).
The value for `O=C(O)c1ccc(-n2cc(/C=N/Nc3ccccc3)c(-c3ccc(F)cc3F)n2)cc1` was 55.3%.
With `C=C(CBr)[C@@H]1CC[C@]2(C(=O)O)CC[C@]3(C)[C@H](CC[C@@H]4[C@@]5(C)CCC(=O)C(C)(C)[C@@H]5CC[C@]43C)[C@@H]12`, the growth was 81.3%.
The value for `O=C(CSC(=S)n1cnnc1)NC(=O)c1ccccc1` was 112%; that for `CC(C)(C)CC(C)(C)NC(=O)Nc1ncccc1OCc1ccccc1` was 106%; that for `Oc1ccc(Cl)cc1/C=N\NC(=S)N/N=C/c1cc(Cl)ccc1O` was 14.7%.
Take `CCc1ncnc2c1ccn2C(C)c1ccc(OC)c(F)c1` (stereo not given): the growth was 30.8%.
As to `C/C(=N\O)c1ccc(Cl)cc1`, the growth is 112%.
For the compound `CN(C)CCNC(=O)c1cc2c3cc(Cl)ccc3[nH]c2c2ncccc12`, the growth was -0.295% (active).
The result for `O=C(/C=C/c1ccco1)Nc1ncc(Cc2cccc(C(F)(F)F)c2)s1` reads -0.329% (active); that for `Cc1cc(S(=O)(=O)/N=C(\N)n2nc(C)c(C)c2C)c(SCc2ccccc2)cc1Cl`, 81.2%; that for `CN(c1cc2ncc(=O)[nH]c2cc1NC(N)=NCc1ccc(Cl)cc1)C1CCCCC1`, 40.3%.
The value for `COc1cc(-c2nc3sccn3c2-c2ccnc(NCCNS(=O)(=O)c3ccccc3)n2)ccc1F` was 60.4%; that for `O=C(Nc1cccc(-c2ccc(N3CCOCC3)nn2)c1)Nc1cccc(C(F)(F)F)c1` was 79.1%; that for `COCCNC(=O)Nc1ccc2nc(-c3cccs3)c(-c3cccs3)nc2c1` was 88.7%.
`O=C1/C=C/[C@@H](O)[C@@H]2C[C@@H](O)C[C@H]2/C=C/CCC[C@H](CCc2ccccc2)O1`: the growth is 15.5%.
For the compound `CC(=O)Oc1ccc(/C(=C(\C)c2ccc(Cl)cc2)c2ccc(OCCN3CCCCC3)cc2)cc1`, the growth is 20.2%.
The value for `N#Cc1nc(-c2ccc(F)cc2)oc1S(=O)(=O)N1CCOCC1` was 107%.
The value for `C#CCNC(=O)[C@H](CC)[C@H]1CC[C@H](C)[C@H]([C@@H](C)[C@H](O)[C@H](C)C(=O)[C@H](CC)C2O[C@]3(C=CC(=O)[C@]4(CC[C@@](C)([C@H]5CC[C@](O)(CC)[C@H](C)O5)O4)O3)[C@H](C)C[C@@H]2C)O1` (stereo not given in full) was 35.5%; that for `COc1ccc(CNc2c3ccccc3nc3ccccc23)cc1` was 9.69% (active).
The result for `Clc1cc(Cl)c(Cl)c(-c2nnc(SCc3ccncc3Br)o2)c1` reads 95.9%.

These data come from PubChem BioAssay (NCI).
